In PubChem BioAssay (Tox21):
A structure can be active in one record and inactive in another. Calls of active or inactive are those of the source. Unless noted, calls come from the whole dose curve; as a rule, active = well fitted curve in the direction sought with a large enough effect in the repeat runs; inconclusive = weak or mixed curves; inactive = no such curve, though single readings can be large; an effect the other way counts as inactive or inconclusive.

Columns and labels:
[1] = qHTS assay for small molecule agonists of the p53 signaling pathway (AID 651631; calls by dose curve; note: nearly all actives have a fitted effect of over 15% in size)
Procedure, shortened: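 Agonist mode screen using a stably integrated beta-lactamase gene under p53 response elements in HCT-116 cells. Compound exposure lasts 16 h at 37 °C; fluorescence intensity is measured following 2 h FRET substrate loading.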

[2] = qHTS assay for small molecule agonists of the p53 signaling pathway - cell viability (AID 651633; calls by dose curve;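 note: p53RE-bla HCT reporter cells with a stable beta-lactamase p53 reporter; nearly all actives have a fitted effect of over 30% in size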)
Procedure, shortened: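 p53RE-bla cells were treated with compound for 16 hours at 37 C. Cytotoxicity was then measured as CellTiter-Glo luminescence after 30 min at room temperature.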

[3] = qHTS assay for small molecule disruptors of the mitochondrial membrane potential - cell viability (AID 720634; calls by dose curve;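 note: human HepG2 liver cancer cells; nearly all actives have a fitted effect of over 20% in size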)
Procedure, shortened: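 Luminescence from CellTiter-Glo (ATP content) gave viability in HepG2 cells, read in the same wells as the MMP dye assay after 1 hr compound exposure at 37 C.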

[4] = qHTS assay to test for compound auto fluorescence at 590 nm (red) in HepG2 cells (AID 720674)
Procedure, shortened: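 Seeding: 2,000 HepG2 cells/well, MEM/10% FBS, overnight 37 C. Dosing: compound vs DMSO. Incubation: 1 hr, 37 C, 5% CO2. Read: fluorescence 540 ex/590 em, Rose Bengal sodium as red reference.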

[5] = qHTS assay to test for compound auto fluorescence at 535 nm (green) in HepG2 cells (AID 720675)
[6] = qHTS assay to test for compound auto fluorescence at 460 nm (blue) in HEK293 cells (AID 720678)
Procedure, shortened: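 Blue read-out at excitation 405 nm and emission 460 nm follows overnight compound exposure of HEK293 cells at 37C in 5% CO2. Activity is given as auto fluorescence equivalency to triamterene.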

[7] = qHTS assay to test for compound auto fluorescence at 535 nm (green) in HEK293 cells (AID 720680)
[8] = qHTS assay to test for compound auto fluorescence at 460 nm (blue) in HEK293 cell free culture (AID 720681)
Procedure, shortened: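 Compounds were added to cell-free DMEM with 10% FBS and fluorescence read directly. The blue channel used 405 nm excitation and 460 nm emission, with triamterene as the reference fluorophore.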

[9] = qHTS assay to test for compound auto fluorescence at 535 nm (green) in HEK293 cell free culture (AID 720682)
Procedure, shortened: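 No cells present: wells hold DMEM supplemented with 10% FBS, into which compound or vehicle is pinned. Green emission is then recorded (485 nm excitation, 535 nm emission) and scaled to fluorescein.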

[10] = qHTS assay to test for compound auto fluorescence at 590 nm (red) in HEK293 cell free culture (AID 720683)
Procedure, shortened: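 Cell-free wells of DMEM with 10% FBS received compound, and intrinsic fluorescence was read at excitation/emission 540/590 nm. Values expressed as equivalence to Rose Bengal sodium.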

[11] = qHTS assay to test for compound auto fluorescence at 590 nm (red) in HepG2 cell free culture (AID 720684)
Procedure, shortened: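 Rose Bengal sodium served as the reference for red signal. Test compounds were dispensed into serum-containing MEM (10% FBS) without cells, and plates were read at 540/590 nm.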

[12] = qHTS assay to test for compound auto fluorescence at 460 nm (blue) in HepG2 cell free culture (AID 720685)
Procedure, shortened: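 Cell-free plates of MEM plus 10% FBS received 23 nL compound or DMSO vehicle; blue-channel (405/460 nm) intensity scored against triamterene as reference fluorophore.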

[13] = qHTS assay to test for compound auto fluorescence at 535 nm (green) in HepG2 cell free culture (AID 720686)
[14] = qHTS assay to test for compound auto fluorescence at 460 nm (blue) in HepG2 cells (AID 720687)
Procedure, shortened: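 HepG2 cells in MEM with 10% FBS, attached overnight at 37 C, were exposed to compound or DMSO for 1 hr at 37 C, 5% CO2. Blue fluorescence was read at 405/460 nm, with triamterene as reference fluorophore.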

[15] = target: Glucocorticoid receptor (Homo sapiens) (UniProt P04150); test: qHTS assay to identify small molecule agonists of the glucocorticoid receptor (GR) signaling pathway (AID 720691; active = well fitted activation curve with a large enough effect in the signal ratio in the repeat runs, not every such curve was filed as active; inconclusive = weak or mixed curves, or effect the other way; inactive = no such curve, though single readings can be large or run the other way; the % refers to the signal ratio); details: GR-bla HeLa, beta-lactamase reporter ratio, 18 h
Procedure, shortened: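 HeLa GR-bla reporter line; cells pre-incubated 4 h, compound in DMSO 18 h at 37 C; LiveBLAzer B/G FRET substrate 2 h RT; fluorescence intensity read-out.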

[16] = target: Glucocorticoid receptor (Homo sapiens) (UniProt P04150); test: qHTS assay to identify small molecule antagonists of the glucocorticoid receptor (GR) signaling pathway (AID 720692; active = well fitted inhibition curve with a large enough effect in the signal ratio in the repeat runs, not every such curve was filed as active; inconclusive = weak or mixed curves, or effect the other way; inactive = no such curve, though single readings can be large or run the other way; the % refers to the signal ratio; note: potency is the fitted concentration of half-maximal effect)
Procedure, shortened: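 Read-out: beta-lactamase FRET substrate fluorescence, 2 h at room temperature, in HeLa cells stably carrying a GRE-driven bla reporter. Compounds were co-incubated with 5 nM dexamethasone agonist (final) for 18 h at 37 C.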

[17] = qHTS assay for small molecules that induce genotoxicity in human embryonic kidney cells expressing luciferase-tagged ATAD5 (AID 651632); note: nearly all actives have a fitted effect of over 15% in size
Procedure, shortened: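 Luminescence read-out: after 16 hr compound exposure at 37C, ATAD5-luciferase HEK293T cells received Amplite, 30 min RT, then CCD imaging. A rise in signal marks genotoxic stress.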

[18] = qHTS assay for small molecules that induce genotoxicity in human embryonic kidney cells expressing luciferase-tagged ATAD5 - cell viability (AID 651634; calls by dose curve; note: nearly all actives have a fitted effect of over 25% in size)
Procedure, shortened: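 HEK293T ATAD5-luc cells, 2,000/well; compound 15.5 hr, 37C/5% CO2; CellTiter-Fluor 30 min, 37C; fluorescence read.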

[19] = qHTS assay for small molecule disruptors of the mitochondrial membrane potential (AID 720635)
Procedure, shortened: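 HepG2 cells exposed to compound 1 hr at 37C, then Mito-MPS dye 30 min. Ratio read of aggregate (540/590 nm) versus monomer (490/535 nm) fluorescence.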

[20] = qHTS assay to test for compound auto fluorescence at 590 nm (red) in HEK293 cells (AID 720679)
Procedure, shortened: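 Red channel, Ex/Em 540/590nm; signal expressed as equivalency to Rose Bengal sodium. HEK293, 2,000 cells/well, 10% dialyzed FBS; 23 nL compound pinned after 4-5 hr attachment; overnight 37C/5% CO2 before reading.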

[21] = activation: at 62.4 µM (top of the series)
% is set by controls: 0 for no effect and ±100 for the full control effect.

Chain of Glucocorticoid receptor (Homo sapiens) (P04150 whole entry, looked up): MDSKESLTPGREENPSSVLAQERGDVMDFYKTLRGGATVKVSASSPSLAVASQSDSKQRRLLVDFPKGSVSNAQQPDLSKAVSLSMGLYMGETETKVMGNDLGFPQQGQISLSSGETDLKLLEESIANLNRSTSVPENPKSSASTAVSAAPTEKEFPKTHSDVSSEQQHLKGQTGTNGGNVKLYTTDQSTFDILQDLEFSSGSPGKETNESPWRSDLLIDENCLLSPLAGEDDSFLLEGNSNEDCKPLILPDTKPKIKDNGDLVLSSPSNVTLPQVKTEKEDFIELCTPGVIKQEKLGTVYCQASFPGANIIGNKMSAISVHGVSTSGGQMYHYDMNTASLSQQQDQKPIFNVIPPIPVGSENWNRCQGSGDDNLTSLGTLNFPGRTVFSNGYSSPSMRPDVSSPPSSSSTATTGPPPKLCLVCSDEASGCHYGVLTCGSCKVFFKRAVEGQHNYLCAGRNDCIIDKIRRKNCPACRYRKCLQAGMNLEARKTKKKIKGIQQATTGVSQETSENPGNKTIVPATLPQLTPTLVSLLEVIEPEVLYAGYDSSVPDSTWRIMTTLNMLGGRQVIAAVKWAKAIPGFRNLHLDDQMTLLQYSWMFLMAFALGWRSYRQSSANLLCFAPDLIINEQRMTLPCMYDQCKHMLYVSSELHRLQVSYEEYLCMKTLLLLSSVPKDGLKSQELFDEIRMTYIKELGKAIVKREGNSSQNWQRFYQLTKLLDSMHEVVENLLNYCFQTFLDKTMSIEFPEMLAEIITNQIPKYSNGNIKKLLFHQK

COCCCOc1ccnc(CS(=O)c2nc3ccccc3[nH]2)c1C (configuration not stated)
inactive: Potency [1] | Potency [2] | Potency [3] | outcome [4] | outcome [5] | outcome [6] | outcome [7] | outcome [8] | outcome [9] | outcome [10] | outcome [11] | outcome [12] | outcome [13] | outcome [14] | activation ([15]; at 62.4 µM (top of the series)) -5.49% | Potency [16]
active: activation [15, 21] 16.4% [inconclusive]

COc1ccc(NC(C)=O)cc1N
inactive: outcome [17] | Potency [2] | Potency [18] | Potency [3] | Potency [19] | outcome [4] | outcome [5] | outcome [6] | outcome [20] | outcome [7] | outcome [8] | outcome [9] | outcome [10] | outcome [11] | outcome [12] | outcome [13] | outcome [14] | Potency [15, 21] | Potency [16]

CC(=O)Nc1ccccc1
inactive: outcome [17] | Potency [2] | Potency [18] | Potency [3] | outcome [4] | outcome [5] | outcome [6] | outcome [7] | outcome [8] | outcome [9] | outcome [10] | outcome [11] | outcome [12] | outcome [13] | outcome [14] | Potency [15, 21] | Potency [16]

COc1ccc2cc([C@H](C)C(=O)O)ccc2c1
inactive: Potency [2] | Potency [18] | Potency [3] | Potency [19] | outcome [4] | outcome [5] | outcome [7] | outcome [8] | outcome [9] | outcome [10] | outcome [11] | outcome [12] | outcome [13] | outcome [14]

OC[C@H]1O[C@@](CO)(O[C@H]2O[C@H](CO)[C@@H](O)[C@H](O)[C@H]2O)[C@@H](O)[C@@H]1O
inactive: outcome [17] | Potency [18] | outcome [4] | outcome [5] | outcome [6] | outcome [20] | outcome [7] | outcome [8] | outcome [9] | outcome [10] | outcome [11] | outcome [12] | outcome [13] | outcome [14]

CCCCCOC(C)=O
inactive: outcome [17] | Potency [2] | Potency [18] | Potency [3] | Potency [19] | outcome [4] | outcome [5] | outcome [6] | outcome [7] | outcome [8] | outcome [9] | outcome [10] | outcome [11] | outcome [12] | outcome [13] | outcome [14] | Potency [15, 21] | Potency [16]

O=C(O)[C@H](O)[C@@H](O)[C@H](O)[C@H](O)CO
inactive: outcome [17] | Potency [18] | Potency [3] | Potency [19] | outcome [4] | outcome [5] | outcome [20] | outcome [7] | outcome [8] | outcome [9] | outcome [10] | outcome [11] | outcome [12] | outcome [13] | outcome [14]

CC(C)c1ccc(S(=O)(=O)O)cc1
inactive: outcome [17] | Potency [2] | Potency [18] | Potency [3] | Potency [19] | outcome [4] | outcome [5] | outcome [20] | outcome [7] | outcome [8] | outcome [9] | outcome [10] | outcome [11] | outcome [12] | outcome [13] | outcome [14]

O=C(O)c1cc(C(=O)O)cc(S(=O)(=O)O)c1
inactive: outcome [17] | Potency [2] | Potency [18] | Potency [3] | Potency [19] | outcome [4] | outcome [5] | outcome [20] | outcome [7] | outcome [8] | outcome [9] | outcome [10] | outcome [11] | outcome [12] | outcome [13] | outcome [14] | Potency [15, 21] | Potency [16]

CCCCCCCCC/C=C/CC1CC(=O)OC1=O (configuration not stated)
inactive: Potency [2] | Potency [18] | Potency [3] | outcome [4] | outcome [5] | outcome [7] | outcome [8] | outcome [9] | outcome [10] | outcome [11] | outcome [12] | outcome [13] | outcome [14] | Potency [15, 21]
active: Potency [16] 49 µM

CC(=O)CC(=O)Nc1ccccc1
inactive: outcome [17] | Potency [2] | Potency [18] | Potency [3] | Potency [19] | outcome [4] | outcome [5] | outcome [20] | outcome [7] | outcome [8] | outcome [9] | outcome [10] | outcome [11] | outcome [12] | outcome [13] | outcome [14] | Potency [15, 21] | Potency [16]

CC1=CC(=O)NS(=O)(=O)O1
inactive: Potency [2] | Potency [18] | Potency [3] | Potency [19] | outcome [4] | outcome [5] | outcome [6] | outcome [20] | outcome [7] | outcome [8] | outcome [9] | outcome [10] | outcome [11] | outcome [12] | outcome [13] | outcome [14] | Potency [15, 21] | Potency [16]

OCC(CO)(CBr)CBr
inactive: outcome [17] | Potency [2] | Potency [18] | Potency [3] | Potency [19] | outcome [4] | outcome [5] | outcome [20] | outcome [7] | outcome [8] | outcome [9] | outcome [10] | outcome [11] | outcome [12] | outcome [13] | outcome [14] | Potency [15, 21] | Potency [16]
